Laboratory results published in PubChem BioAssay (NCATS).
Inconclusive results are not listed. Active and inactive are the calls of the source. Calls follow the shape of the dose curve; as a rule, active = well fitted curve in the direction sought with a large enough effect; inconclusive = small, poorly fitted or top-dose-only effect, or another doubt; inactive = no such curve, though single readings can be large; an effect the other way counts as inactive or inconclusive.

What was measured:
[1] = target: Cytochrome P450 2C9 (Homo sapiens) (UniProt P11712); test: qHTS Assay for Inhibitors and Substrates of Cytochrome P450 2C9 (AID 883); also: nearly all actives have a fitted effect of over 60% in size; also: potency is read from the fitted curve at half-maximal effect
Procedure, shortened: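 Turnover of Luciferin-H (100uM, KM) by 10nM human CYP2C9 was measured over 60 min at 37C with NADPH regeneration; inhibitors and some substrates reduce luminescence. Data normalized to sulphaphenazole 57uM.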

[2] = target: Cytochrome P450 3A4 (Homo sapiens) (UniProt P08684); test: qHTS Assay for Inhibitors and Substrates of Cytochrome P450 3A4 (AID 884); also: nearly all actives have a fitted effect of over 50% in size; also: potency is read from the fitted curve at half-maximal effect
Procedure, shortened: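 Luminescent readout of luciferin produced by CYP3A4 (20 nM) dealkylation of Luciferin-PPXE, 25 uM (its KM). NADPH-driven reaction ran 60 min at RT after 10 min compound preincubation; data scaled to 57 uM ketoconazole as 100% inhibition.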

[3] = target: Cytochrome P450 2D6 (Homo sapiens) (UniProt P10635); test: qHTS Assay for Inhibitors and Substrates of Cytochrome P450 2D6 (AID 891); also: nearly all actives have a fitted effect of over 60% in size; also: potency is read from the fitted curve at half-maximal effect
Procedure, shortened: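 Luminescent read-out of luciferin formed by 5 nM human CYP2D6 demethylating 30 uM Luciferin-ME EGE (Km level) over 60 min at room temperature after NADPH regeneration addition. Data normalized to full inhibition by 1.43 uM quinidine.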

[4] = target: Cytochrome P450 2C19 (Homo sapiens) (UniProt P33261); test: qHTS Assay for Inhibitors and Substrates of Cytochrome P450 2C19 (AID 899); also: nearly all actives have a fitted effect of over 60% in size; also: potency is read from the fitted curve at half-maximal effect
Procedure, shortened: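 Reactions contain 5nM enzyme, 10uM Luciferin-H EGE (KM) and 50mM KPO4; compound preincubates 10 min at 37C, NADPH regeneration starts turnover for 60 min. Luminescence after detection reagent gives activity.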

[5] = S16 Schwann cell PMP22 intronic element firefly luciferase assay (AID 624032); also: nearly all actives have a fitted effect of over 30% in size; also: potency is read from the fitted curve at half-maximal effect
Procedure, shortened: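 Luciferase reporter of PMP22 intronic-element expression in stably transfected S16 rat Schwann cells, read by ONE-Glo luminescence after 24 h compound exposure at 37 C. Activity scaled between DMSO (0%) and positive-control PTC124; concentration-effect curves quality-classified.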

[6] = target: Cytochrome P450 3A4 (Homo sapiens) (UniProt P08684); test: qHTS Assay for Activators of Cytochrome P450 3A4 (AID 885); also: nearly all actives have a fitted effect of over 65% in size
Procedure, shortened: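 Human CYP3A4 dealkylates Luciferin-PPXE to luciferin, which luciferase detection converts to light. Substrate was at its KM (25uM), buffer 200mM KPO4, reaction 60 min at RT.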

7G8 = test: qHTS profiling for inhibitors of Plasmodium falciparum proliferation (AID 504749); also: nearly all actives have a fitted effect of over 60% in size; also: potency is read from the fitted curve at half-maximal effect; details: P. falciparum in erythrocytes, SYBR Green DNA, 72 h; series mostly up to 12.8 µM
Procedure, shortened: (§1)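 In a 72 h erythrocytic culture (37 C, humidified, 5% CO2) at 2.5% hematocrit and 0.3% starting parasitemia, compounds were tested; SYBR Green I in detergent lysis buffer stained parasite DNA overnight.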

CP211 = test: as above; details: P. falciparum in erythrocytes, SYBR Green DNA, 72 h; series mostly up to 12.8 µM
Procedure, shortened: as §1

CP215 = test: as above; details: P. falciparum in erythrocytes, SYBR Green DNA, 72 h; series mostly up to 12.8 µM
Procedure, shortened: as §1

CP260 = test: as above; details: P. falciparum in erythrocytes, SYBR Green DNA, 72 h; series mostly up to 12.8 µM
Procedure, shortened: as §1

CP266 = test: as above; details: P. falciparum in erythrocytes, SYBR Green DNA, 72 h; series mostly up to 12.8 µM
Procedure, shortened: as §1

CP269 = test: as above; details: P. falciparum in erythrocytes, SYBR Green DNA, 72 h; series mostly up to 12.8 µM
Procedure, shortened: as §1

CP297 = test: as above; details: P. falciparum in erythrocytes, SYBR Green DNA, 72 h; series mostly up to 12.8 µM
Procedure, shortened: as §1

CP315 = test: as above; details: P. falciparum in erythrocytes, SYBR Green DNA, 72 h; series mostly up to 12.8 µM
Procedure, shortened: as §1

CP335 = test: as above; details: P. falciparum in erythrocytes, SYBR Green DNA, 72 h; series mostly up to 12.8 µM
Procedure, shortened: as §1

GB4 = test: as above; details: P. falciparum in erythrocytes, SYBR Green DNA, 72 h; series mostly up to 12.8 µM
Procedure, shortened: as §1

P94_40 = test: as above; details: P. falciparum in erythrocytes, SYBR Green DNA, 72 h; series mostly up to 12.8 µM
Procedure, shortened: as §1

PC26 = test: as above; details: P. falciparum in erythrocytes, SYBR Green DNA, 72 h; series mostly up to 12.8 µM
Procedure, shortened: as §1

W2 = test: as above; details: P. falciparum in erythrocytes, SYBR Green DNA, 72 h; series mostly up to 12.8 µM
Procedure, shortened: as §1

[7] = target: ATP-dependent 6-phosphofructokinase (Trypanosoma brucei brucei) (UniProt O15648); test: qHTS Assay to Find Inhibitors of T. brucei phosphofructokinase: hit validation (AID 492961);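 also: luminescence reports ADP formed as PFK phosphorylates fructose-6-phosphate with ATP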
Procedure, shortened: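 Measures ADP output of PFK (1.25 nM) at 0.1 mM ATP, 0.5 mM F6P, pH 8.0 TEA buffer with 5 mM MgCl2. No-enzyme wells define full inhibition; uninhibited enzyme wells define zero.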

Measured: Potency

Sequence of Cytochrome P450 3A4 (Homo sapiens) (P08684 whole entry, looked up): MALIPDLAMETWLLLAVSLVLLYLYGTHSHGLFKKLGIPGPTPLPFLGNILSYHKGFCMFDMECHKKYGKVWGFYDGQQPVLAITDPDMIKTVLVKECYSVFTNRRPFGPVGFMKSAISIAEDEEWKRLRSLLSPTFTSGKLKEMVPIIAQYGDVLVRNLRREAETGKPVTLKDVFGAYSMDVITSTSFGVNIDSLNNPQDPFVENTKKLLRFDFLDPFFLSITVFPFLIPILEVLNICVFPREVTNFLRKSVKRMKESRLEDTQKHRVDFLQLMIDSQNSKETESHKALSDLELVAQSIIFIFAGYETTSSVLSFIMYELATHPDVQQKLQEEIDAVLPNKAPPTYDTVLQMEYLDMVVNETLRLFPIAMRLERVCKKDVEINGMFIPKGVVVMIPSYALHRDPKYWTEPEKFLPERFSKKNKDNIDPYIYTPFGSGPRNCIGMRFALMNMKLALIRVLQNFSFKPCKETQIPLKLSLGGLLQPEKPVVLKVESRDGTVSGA
Sequence of Cytochrome P450 2D6 (Homo sapiens) (P10635 whole entry, looked up): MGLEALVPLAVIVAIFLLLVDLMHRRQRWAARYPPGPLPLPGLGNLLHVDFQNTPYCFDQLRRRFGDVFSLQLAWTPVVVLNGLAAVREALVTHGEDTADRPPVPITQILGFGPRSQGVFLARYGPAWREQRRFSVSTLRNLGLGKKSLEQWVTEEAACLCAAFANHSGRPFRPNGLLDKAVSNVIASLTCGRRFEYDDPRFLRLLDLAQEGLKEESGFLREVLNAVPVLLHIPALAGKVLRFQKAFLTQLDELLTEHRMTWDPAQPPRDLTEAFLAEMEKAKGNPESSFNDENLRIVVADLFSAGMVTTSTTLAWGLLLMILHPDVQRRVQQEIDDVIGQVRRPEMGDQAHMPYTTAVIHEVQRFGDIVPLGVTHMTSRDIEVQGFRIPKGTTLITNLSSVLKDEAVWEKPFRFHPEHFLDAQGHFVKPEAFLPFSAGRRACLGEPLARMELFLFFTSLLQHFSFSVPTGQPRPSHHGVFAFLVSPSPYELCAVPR
Sequence of Cytochrome P450 2C9 (Homo sapiens) (P11712 whole entry, looked up): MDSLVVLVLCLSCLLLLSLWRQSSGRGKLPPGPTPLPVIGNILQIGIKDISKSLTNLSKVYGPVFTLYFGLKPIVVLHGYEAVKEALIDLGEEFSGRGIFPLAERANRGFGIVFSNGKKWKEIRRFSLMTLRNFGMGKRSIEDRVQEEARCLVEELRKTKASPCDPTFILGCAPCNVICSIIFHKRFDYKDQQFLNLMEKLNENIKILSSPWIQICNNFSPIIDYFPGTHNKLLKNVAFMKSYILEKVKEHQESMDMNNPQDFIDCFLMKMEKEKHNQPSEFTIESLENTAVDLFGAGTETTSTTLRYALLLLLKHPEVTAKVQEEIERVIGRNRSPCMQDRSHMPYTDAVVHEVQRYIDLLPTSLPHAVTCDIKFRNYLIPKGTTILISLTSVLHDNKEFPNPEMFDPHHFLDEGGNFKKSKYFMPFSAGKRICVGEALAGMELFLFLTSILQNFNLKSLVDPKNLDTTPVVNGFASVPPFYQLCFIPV
Sequence of Cytochrome P450 2C19 (Homo sapiens) (P33261 whole entry, looked up): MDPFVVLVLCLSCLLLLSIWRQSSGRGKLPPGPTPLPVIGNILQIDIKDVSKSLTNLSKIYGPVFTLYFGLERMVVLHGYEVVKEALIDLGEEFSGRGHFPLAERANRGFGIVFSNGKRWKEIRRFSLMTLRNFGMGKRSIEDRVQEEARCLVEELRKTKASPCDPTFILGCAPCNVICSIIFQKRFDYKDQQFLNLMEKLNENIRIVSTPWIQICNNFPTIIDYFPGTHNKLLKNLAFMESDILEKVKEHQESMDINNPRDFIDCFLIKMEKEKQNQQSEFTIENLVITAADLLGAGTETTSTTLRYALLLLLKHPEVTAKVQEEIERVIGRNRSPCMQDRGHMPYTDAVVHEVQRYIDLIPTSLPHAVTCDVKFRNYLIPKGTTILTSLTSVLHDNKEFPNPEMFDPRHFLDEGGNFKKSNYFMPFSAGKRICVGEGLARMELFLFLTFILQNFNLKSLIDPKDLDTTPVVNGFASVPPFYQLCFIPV
Sequence of ATP-dependent 6-phosphofructokinase (Trypanosoma brucei brucei) (O15648 whole entry, looked up): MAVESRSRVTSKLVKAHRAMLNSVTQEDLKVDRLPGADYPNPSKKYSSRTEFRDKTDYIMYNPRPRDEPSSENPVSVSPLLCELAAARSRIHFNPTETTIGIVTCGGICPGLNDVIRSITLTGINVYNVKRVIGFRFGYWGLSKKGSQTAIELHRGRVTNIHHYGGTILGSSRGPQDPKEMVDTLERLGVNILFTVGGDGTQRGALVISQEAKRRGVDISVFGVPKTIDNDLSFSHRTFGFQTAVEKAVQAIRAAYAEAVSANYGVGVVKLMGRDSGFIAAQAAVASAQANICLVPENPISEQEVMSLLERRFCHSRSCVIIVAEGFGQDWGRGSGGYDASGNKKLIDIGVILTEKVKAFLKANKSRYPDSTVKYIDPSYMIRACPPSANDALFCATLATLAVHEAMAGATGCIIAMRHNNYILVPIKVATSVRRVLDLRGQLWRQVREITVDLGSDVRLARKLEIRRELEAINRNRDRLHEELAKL

Cc1onc(-c2c(Cl)cccc2Cl)c1C(=O)N[C@H]1C(=O)N2[C@H]1SC(C)(C)[C@H]2C(=O)O
inactive: [1] | [2] | [3] | [4]

C#C[C@@]1(O)CC[C@@H]2[C@@H]3CCC4=C(CCC(=O)C4)[C@H]3CC[C@]21C
active: [4] 63.1 nM | [5] 3890 nM

COc1cc2c(cc1OC)-c1cc3ccc(OC)c(OC)c3c[n+]1CC2
inactive: [6]

C=CC1=C(C(=O)O)N2C(=O)[C@@H](NC(=O)/C(=N\OCC(=O)O)c3csc(N)n3)[C@@H]2SC1
inactive: [5] | 7G8 | CP211 | CP215 | CP260 | CP266 | CP269 | CP297 | CP315 | CP335 | GB4 | P94_40 | PC26 | W2

N#Cc1cccc(-c2cncnc2-n2ccnc2)c1
inactive: [6]
active: [2] 2510 nM

CC(=O)OCC(=O)[C@@]1(O)CC[C@@H]2[C@H]3CCC4=CC(=O)C=C[C@]4(C)[C@]3(F)[C@@H](O)C[C@@]21C
inactive: [7] | [5] | 7G8 | CP211 | CP215 | CP260 | CP266 | CP269 | CP297 | CP315 | CP335 | GB4 | PC26 | W2

C[C@H]1CC[C@]2(OC1)O[C@@H]1C[C@@H]3[C@@H]4CC[C@H]5C[C@@H](O)CC[C@]5(C)[C@@H]4CC(=O)[C@@]3(C)[C@H]1[C@@H]2C
inactive: [7] | [5] | 7G8 | CP211 | CP215 | CP260 | CP266 | CP269 | CP297 | CP315 | CP335 | GB4 | P94_40 | PC26 | W2

CC(=O)C[C@H](c1ccc([N+](=O)[O-])cc1)c1c(O)c2ccccc2oc1=O
active: [1] 631 nM
inactive: [7] | 7G8 | CP211 | CP215 | CP260 | CP266 | CP269 | CP315 | CP335 | GB4 | P94_40 | PC26 | W2

NS(=O)(=O)c1cc2c(cc1C(F)(F)F)N[C@H](Cc1ccccc1)NS2(=O)=O
inactive: [6] | [7] | 7G8 | CP211 | CP215 | CP260 | CP266 | CP269 | CP297 | CP315 | CP335 | GB4 | P94_40 | PC26 | W2

COc1ccc2c3c([nH]c2c1)[C@@H]1C[C@@H]2[C@@H](C[C@H](O)[C@H](OC)[C@H]2C(=O)O)CN1CC3
inactive: [1]

CCC[C@H]1C[C@H](C(=O)N[C@H]([C@@H]2O[C@H](SC)[C@@H](O)[C@H](O)[C@@H]2O)[C@H](C)O)N(C)C1
inactive: [1]

CCCC[C@H](CC)CN1CN(C[C@@H](CC)CCCC)CC(C)(N)C1
active: [3] 1260 nM | CP260 3550 nM
inactive: [7] | CP211 | CP215 | CP266 | CP269 | CP297 | CP315 | CP335 | GB4 | P94_40 | PC26

NS(=O)(=O)c1cc2c(cc1Cl)N[C@@H](C(Cl)Cl)NS2(=O)=O
inactive: [7] | [5] | 7G8 | CP211 | CP215 | CP260 | CP266 | CP269 | CP297 | CP315 | CP335 | GB4 | P94_40 | PC26

COc1c(O[C@H]2O[C@@H](CO)[C@@H](O)[C@@H](O)[C@@H]2O)cc2c(c1OC)-c1ccc(SC)c(=O)cc1[C@H](NC(C)=O)CC2
inactive: [7] | [5] | 7G8 | CP211 | CP215 | CP266 | CP269 | CP297 | CP315 | CP335 | GB4 | P94_40 | PC26 | W2

Cc1noc(C)c1-c1nc(Nc2ccncc2)c2ccccc2n1
inactive: [6]
active: [2] 316 nM

NC(=O)c1ccc[n+]([C@@H]2O[C@H](COP(=O)([O-])OP(=O)(O)OC[C@H]3O[C@@H](n4cnc5c(N)ncnc54)[C@@H](O)[C@@H]3O)[C@@H](O)[C@@H]2O)c1
inactive: [1] | [2] | [3] | [4] | [5] | 7G8 | CP211 | CP215 | CP260 | CP266 | CP269 | CP297 | CP315 | CP335 | GB4 | P94_40 | W2

C[C@@H](C(=O)O)c1ccc(C(=O)c2ccccc2)s1
active: [4] 3980 nM
inactive: [6] | 7G8 | CP211 | CP215 | CP260 | CP269 | CP297 | CP315 | CP335 | GB4 | P94_40 | PC26 | W2

C=CCSC[C@@H]1Nc2cc(Cl)c(S(N)(=O)=O)cc2S(=O)(=O)N1
inactive: [1]
